The entries come from a sample that favours hits as a whole.
D1 mod: allosterically modulates the human D1 dopamine receptor. P21728. HEK293 D1, CRE-luciferase, dopamine EC30 potentiation; actives deviate in either direction. B-score at 10 µM. 58,000 compounds, 5.9% hits;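 active = luminescence count or its row- and column-corrected plate score outside the 99.7% band of the plate's sample wells, on either side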
BAP1 inh: blocks human BAP1 ubiquitin-AMC hydrolysis | Q92560 | recombinant BAP1, Ub-AMC hydrolysis fluorescence kinetic; active compounds read low | calls only at 20 µM | 72,000 compounds, 0.48% hits | AID 436;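 active = activity remaining at or below 50% of control, provided the compound also passes the data quality filters; inactive = the rest, including low values that fail the filters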;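 note: 100% = DMSO wells rate and 0% = substrate alone blank rate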
hDAT+cocaine: changed human dopamine transporter uptake under cocaine IC80; 110,000 compounds, 1.3% hits; LLC-PK1 hDAT cells, [14C]-dopamine uptake with cocaine IC80; actives deviate in either direction; Q01959; B-score at 10 µM;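 active = Z score or B-score, a plate-position-corrected score, falls beyond the plate's 99.7% confidence bounds, in either direction; inactive = both scores lie inside the 99.7% bounds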;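 note: scored against the spread of the other compound wells on the same plate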
Target sequence (Q01959 whole entry, looked up): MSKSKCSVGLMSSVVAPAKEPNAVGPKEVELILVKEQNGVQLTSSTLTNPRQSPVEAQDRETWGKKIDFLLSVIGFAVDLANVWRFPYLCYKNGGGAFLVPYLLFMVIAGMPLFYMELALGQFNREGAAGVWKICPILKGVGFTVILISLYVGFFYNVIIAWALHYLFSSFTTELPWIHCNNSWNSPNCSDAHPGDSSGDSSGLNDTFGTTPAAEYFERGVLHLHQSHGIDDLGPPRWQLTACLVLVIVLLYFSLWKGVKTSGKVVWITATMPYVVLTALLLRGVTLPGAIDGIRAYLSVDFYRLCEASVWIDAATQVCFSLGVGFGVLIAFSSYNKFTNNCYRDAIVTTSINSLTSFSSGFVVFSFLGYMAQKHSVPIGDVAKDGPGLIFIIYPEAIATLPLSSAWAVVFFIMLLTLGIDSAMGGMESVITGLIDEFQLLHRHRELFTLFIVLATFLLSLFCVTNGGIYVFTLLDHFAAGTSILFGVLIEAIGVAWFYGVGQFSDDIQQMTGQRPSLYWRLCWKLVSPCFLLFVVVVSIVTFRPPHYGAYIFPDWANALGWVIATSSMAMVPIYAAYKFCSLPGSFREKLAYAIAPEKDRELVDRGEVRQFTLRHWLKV
Starred values were filed as active, the others as inactive; i = inactive; · = no result shown.

SMILES	D1 mod	BAP1 inh	hDAT+cocaine
COc1ccc(C(=O)Nc2ccc(-c3nc4cc(C)cc(C)c4o3)cc2)cc1[N+](=O)[O-]	·	i	·
Cc1ccc(N2C(=O)c3ccccc3C2Nc2ccccc2F)nc1 (stereo not drawn)	0.735	i	-0.912
Cc1ccc(NC(=O)C(C(C)C)N2C(=O)c3ccccc3C2=O)c(C)c1 (stereo not drawn)	·	i	·
C=C(C)COc1ccc(-c2nc(N)ncc2-c2ccc(OC)cc2)c(O)c1	3.35*	i	0.627
O=C(CSc1nnc(CN2C(=O)c3cccc4cccc(c34)C2=O)n1-c1ccccc1)NCc1ccco1	·	i	·
CC(C)N1CC2(c3ccccc31)N1CC3(C)CN2CC(C)(C1)C3=O (stereo not drawn)	·	i	·
COc1ccc(C(=O)c2ccc(Cl)cc2Cl)cc1	·	·	-0.546
c1ccc2c(c1)cc(-c1nc3ccccc3[nH]1)c1nc3ccccc3n12	·	i	·
COC(=O)Cn1cnc(=O)c(C#N)c1/C=C/N(C)C	-4.72*	i	-0.417
O=C1c2cccnc2C(Nc2ccc(S(=O)(=O)N3CCCCC3)cc2)N1Cc1ccccc1 (stereo not drawn)	-1.45*	i	1.04
COc1ccc(-c2nnc3n2N=C(c2ccccc2)CS3)cc1OC	1.58	i	·
COc1cccc(CNc2nc3nc(C)c(Cl)c(C)n3n2)c1	3.02	i	2.15
Cc1ccc(N2C(=O)c3ccccc3C2O)nc1 (stereo not drawn)	-6.69*	i	·
Clc1ccc(-c2nc(-c3ccccn3)no2)cc1Cl	-5.55*	i	-0.743
Cc1nc2ccccc2n1-c1ccccc1	0.112	i	-1.96
CC1(C)Oc2ccc(NC(=O)C3COc4ccccc4O3)cc2O1 (stereo not drawn)	-4.34*	i	-1.25
O=C(O)CNc1ncnc2c1oc1ccccc12	·	i	·
N/C(=N\OC(=O)c1ccc(Cl)cc1)c1ccc(Cl)cc1	·	·	0.131
CCOc1ccc(-c2nnn(CC(=O)NCc3ccc4c(c3)OCO4)n2)cc1	·	·	1.33
COc1cc2nc(SCC(=O)NCc3ccco3)n(Cc3ccc(Cl)cc3)c(=O)c2cc1OC	-3.81*	i	3.81*
O=C(Nc1ccc(F)cc1)NC1(C(=O)NCc2ccco2)CCCCC1	0.0334	i	0.101
Cn1nc(OC(=O)Nc2ccc(Cl)cc2)cc1C(F)(F)F	·	·	-2.91*
COc1ccccc1NC(=O)CN1CCC(n2c(C)nc3cc(F)ccc32)CC1	0.599	i	2.49
CCOCC(=O)Nc1nnc(Cc2ccc(OC)cc2)s1	·	·	0.914
Cc1cccc2cc(CN(Cc3nnnn3Cc3ccco3)C3CCCC3)c3nnnn3c12	1.52	i	-7.43*
SMILES	D1 mod	BAP1 inh	hDAT+cocaine
O=C(NCCCn1ccnc1)c1ccc(S(=O)(=O)N2CCCCCC2)cc1	·	·	3.08*
CC1(C)CC(=O)C2=C(C1)OC(N)=C(C#N)C2C#Cc1ccccc1 (stereo not drawn)	1.18	i	0.451
CCc1ccc2[nH]c(=O)c(CN(CCCN3CCOCC3)C(=O)Nc3ccc(Cl)cc3)cc2c1	0.82	i	1.81
CCn1nnnc1SCC(=O)Nc1sc(C)c(C)c1C#N	·	·	-0.204
COc1cc2[nH]c(=O)c(C(=O)NCCCN3CCCCC3)c(O)c2cc1OC	-4.33*	i	0.638
COCCn1c(NCc2ccccc2)nc2c1c(=O)[nH]c(=O)n2C	1.96	i	0.0554
O=C(NCC1CCCO1)C1CCCN1C(=O)NC1CCCCC1 (stereo not drawn)	-0.0055	i	-0.476
COc1ccc(C(=O)OCCNC(=O)c2cccnc2)cc1OC	·	i	·
Cc1cc(C)c(N=C2CCCN2Cc2ccccc2)c(C#N)c1	·	·	3*
N#Cc1ccccc1Sc1ccccc1C(=O)OCc1nnc(-c2ccccc2)o1	-0.598	·	2.53*
O=C(Nc1cccc(C(F)(F)F)c1)c1cccnc1	-0.703	i	0.0126
NC(=O)c1oc2ccccc2c1NC(=O)c1ccccc1	·	·	0.523
CC1=C(C(=O)OCc2ccccc2)C(c2ccc(-c3ccccc3)cc2)NC(=O)N1CCCC(=O)O (stereo not drawn)	·	·	0.126
C=C(C)c1cccc(C(C)(C)NC(=O)N2CCN(CC(N)=O)CC2)c1	-0.578	·	0.949*
O=C(Nc1cccnc1Cl)c1nn2c(C(F)(F)F)cc(-c3cc(Br)cs3)nc2c1Br	·	i	·
CCCNC(=O)c1cc2nc(-c3ccccc3)cc(-c3ccccc3)n2n1	·	i	·
Cc1c(C(=O)c2ccc(Cl)cc2Cl)cnc2cc3c(cc12)OCO3	·	·	-8.46*
CC(C)c1ccc(NC(=O)c2csnn2)cc1	-4.45*	i	0.635
N=c1oc2ccc3ccccc3c2cc1-c1nnc2n1CCCCC2	0.0809	i	3.41*
COc1ccccc1-c1nc(-c2ccccn2)no1	-7.43*	i	0.965
CCCN(CCC)C(=O)Cn1c(=O)n(CCC(=O)NCCc2ccccc2)c(=O)c2ccccc21	·	·	-7.96*
CC(=O)Nc1ccc(N=Cc2ccc(C=Nc3ccc(NC(C)=O)cc3)cc2)cc1	·	i	·
CC(C)c1ccc(NC(=O)c2cccnc2)cc1	·	i	-0.65
CC(C)CCn1c(N2CCOCC2)nc2c1c(=O)n(CC(N)=O)c(=O)n2C	-0.599	i	1.77
NC(=O)c1cc[n+](CC(=O)Nc2ccccc2C(=O)O)cc1	·	i	·
SMILES	D1 mod	BAP1 inh	hDAT+cocaine
CCOC(=O)C(C)OC(=O)c1ccc([N+](=O)[O-])cc1Cl (stereo not drawn)	·	i	·
COC(=O)C1=CNC=C(C(=O)OC)C1c1ccc(C)s1	·	i	·
COc1ccc(C(NC(C)=O)c2ccc3cccnc3c2O)c(OC)c1 (stereo not drawn)	1.89	i	1.03*
CCC(=O)NC(c1ccc(OC)c(OC)c1)c1ccc2cccnc2c1O (stereo not drawn)	·	i	·
O=C(NCc1ccccc1)NC1(C(=O)N2CCN3CCCC3C2)CCCCC1 (stereo not drawn)	·	·	0.624
CSCCC(NS(=O)(=O)c1ccc(Cl)cc1)C(=O)OCC(=O)NC1CCCCC1 (stereo not drawn)	·	·	3.17*
CCN(CC)C(=O)c1[nH]cnc1C(=O)Nc1ccc(OC)cc1	·	·	3.1*
Cc1nn(Cc2ccc(C(=O)N3c4ccc(F)cc4CCC3C)o2)c(C)c1Br (stereo not drawn)	0.0659	i	3.33*
CCc1ccc(C(=O)Nc2ccc(Cl)cn2)cc1	·	i	·
COc1ccc(NC(=O)CSc2nnc(Cc3cccn3C)n2-c2ccc(OC)cc2)cc1	0.587	i	-0.0233
O=C(Nc1ccc(N2CCOCC2)cc1)c1cnsn1	-6.75*	i	-0.592
N#CCCN1CCN(C(=S)c2ccc(-c3cccc(Cl)c3)o2)CC1	1.04	i	2.42*
COc1cc(NC(=O)c2ccnnc2)cc(C(=O)Nc2cccc(C(F)(F)F)c2)c1	·	·	3.33*
CC(CCOC(=O)CN1CCCCC1)CCc1ccccc1 (stereo not drawn)	·	i	·

Source: PubChem (several laboratories)
